Experimental findings from PubChem BioAssay (NCI) are described below.

This is part of a sample that, as a whole, favours compounds with a hit. Of some 83,000 tested, about 20% had one in any assay.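 In brief: 96-well plates, 48 h treatment, single concentration, percent growth endpoint.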 Calls of active or inactive are those of the source.

The subject of the test is SNB-19 CNS. Kind of test: NCI-60 one-dose screen, 48 h (100 = growth as untreated, 0 = no growth, -100 = all killed). The following applies: 10 µM unless noted. The procedure: Growth inhibition of the SNB-19 human tumor cell line is measured as a screen for anti-cancer activity. Cells are grown in 96 well plates and exposed to the test compound for 48 hours. Compounds are tested at a single concentration, which is 10^-5 M for most compounds. The reported endpoint is percent growth (GI% or GIPRCNT), where numbers from 0 - 100% represent growth inhibition, and numbers from -100% - 0 represent cell death. For example, a value of 40 represents 60% growth inhibition. A value of 0 means no net growth occurred over the course of the experiment. A value of -40 indicates 40% of cells at the beginning of the experiment died by the end of the experiment. A value of -100 means all cells are dead at the end of the experiment.
NCI-60 Human Tumor Cell Lines Screen was performed using the standard one-dose NCI protocol, which is described in more detail at https://dtp.cancer.gov/discovery_development/nci-60/default.htm.
Compounds with GIPRCNT values below 10 were considered active. Activity score was based on GIPRCNT using the following formula: […]
Score is 0 for GIPRCNT values of 100 or above, 50 for GIPRCNT values of 0, and 100 for GIPRCNT values of -100.
Regarding `Cc1ccccc1NC(=O)N/C(N)=N/c1nc(-c2cccc([N+](=O)[O-])c2)cs1`, the growth was 44.1% (inactive).
As for `O=C(N/N=C/C=C/c1ccc([N+](=O)[O-])o1)c1cc2ccccc2cc1O`, the growth is -34.4% (active).
For `NC(=O)c1ccc[n+]([C@@H]2O[C@H](COP(=O)([O-])OP(=O)(O)OC[C@H]3O[C@@H](n4cnc5c(N)ncnc54)[C@H](O)[C@@H]3O)[C@@H](O)[C@H]2O)c1` the value was 110% (inactive); for `Cc1nc2ccccc2c(/C=C/c2ccc(Cl)cc2)c1C(=O)/C=C/c1ccc(F)cc1`, -26% (active); for `C[C@]12CC[C@@H]3c4cc(OC(F)F)c(O)cc4CC[C@H]3[C@@H]1CC[C@@H]2OS(N)(=O)=O`, 51% (inactive).
With `COc1cccc(-c2nn(-c3ccccc3)cc2-c2ccnc(NCCCNC(=O)c3cccc(C(F)(F)F)c3)c2)c1`, the growth is 45.3% (inactive).
For `COc1cc(/C=N/NC(=O)Cn2c(C(C)C)nc3ccccc32)ccc1O` the value was 99.4% (inactive); for `Cc1ccc(-n2c(-c3ccccc3)c(-c3ccccc3)c3c(SCC(=O)n4[nH]c(N)cc4=O)ncnc32)cc1`, 91.8% (inactive); for `CCCCCCN(CCCCCC)c1ccc(/C=C2/SC(=O)N(c3nc(N4CCCC4)nc(N4CCCC4)n3)C2=O)c(C)c1`, 84.4% (inactive).
`O=C1Nc2ccccc2/C1=C/c1cn(C(=O)c2ccc(Cl)cc2)c2ccccc12`: the growth is 99.1% (inactive).
The figure for `CC1SC(c2ccc(OCc3ccccc3)cc2)N(NC(=O)C(O)(c2ccccc2)c2ccccc2)C1=O` (stereo not given) is 69.3% (inactive); for `Cc1ccc(N(C(=O)CCc2c[nH]c3ccccc23)[C@H](C(=O)Nc2ccc(Cl)cc2)c2cccc([N+](=O)[O-])c2)cc1` it is 92.2% (inactive); for `Cc1cc(NCc2cc(Nc3ccnc4cc(Cl)ccc34)ccc2F)nc(N2CCN(c3ccccc3)CC2)n1` it is 76.5% (inactive).
For `C=C(C)[C@@H]1CC=C2c3sc(-c4ccc(C)cc4)nc3C[C@@H](C)[C@]2(C)C1` the value was 101% (inactive).
The figure for `N/C(=N/N=C/c1ccccc1)N/N=C\c1ccccc1` is 74.6% (inactive); for `N#CCN1C(=O)C2C3=C(CCCC3)SC2N=C1CN1CCCC1` (stereo not given) it is 106% (inactive).
`CCn1c(C)nc2cc(C(N)=O)ccc21`: the growth was 104% (inactive).
`O=S(=O)(Nc1cccc(Cl)c1)c1ccc(-c2cnc(C3CC3)o2)cc1`: the growth is 24.1% (inactive).
The figure for `CCc1ccccc1-n1c(N)c(C#N)c(-c2ccc(N(C)C)cc2)c(C#N)c1=O` is 101% (inactive).
For `N/C(=N\c1nc2ccccc2s1)NC(=O)Nc1cccc(Cl)c1` the value was 42.2% (inactive); for `COc1cc(CCC[P+](c2ccccc2)(c2ccccc2)c2ccccc2)cc2c1OCO2`, 14.9% (inactive); for `CC(C)C(NC(=O)C1(NC(=O)OCc2ccccc2)CCCC1)C(=O)O` (stereo not given), 103% (inactive).
For `CS(=O)(=O)c1ccc(Nc2nc(N[C@H]3CCCC[C@H]3N)nc3cc[nH]c(=O)c23)cc1` the value was 4.85% (active); for `O=C(COc1ccc(/C=C2\Oc3ccccc3C2=O)cc1)Nc1nc2c(s1)CCCC2`, 83% (inactive); for `Cc1cc(NCCCCNc2ccnc3cc(Cl)ccc23)nc(Nc2ccc(C(=O)N3CCCCC3)cc2)n1`, 25.1% (inactive).
On to `C[C@H](NC(=O)[C@@H]1CSSC[C@@H](NC(=O)c2nc3ccccc3cc2O)C(=O)NCC(=O)N1C)c1ccccc1`, for which the growth is 35.4% (inactive).
The figure for `N[C@@H](CCCCNCC(=O)O)C(=O)O` is 99.2% (inactive).
The figure for `N#Cc1c(N2CCNCC2)nc2sc3cc(Cl)c(Cl)cc3n2c1=N` is 98.5% (inactive); for `C#CCOc1nc(C)cc(C)c1C#N` it is 96.2% (inactive); for `Cn1c(I)c(C#C[Si](C)(C)C)c(=O)n(C(=O)c2ccccc2)c1=O` it is 95.8% (inactive).
On to `C=CCn1c(C)nc2cc(Nc3nc(Cl)nc4ccccc34)ccc21`, for which the growth is 107% (inactive).
On to `CCCCOc1nc2ccccc2cc1C1CNC(=O)c2ccccc2N1` (stereo not given), for which the growth was 33.4% (inactive).
For `COc1ccc(-c2nc3c(N)c(CO)c(C)nc3o2)cc1` the value was 111% (inactive); for `CC1CC(C(C)(C)C)C(=O)C(C(C)(C)C)C1` (stereo not given), 106% (inactive).
The figure for `COc1ccc(C(=NN=C(N)N)c2ccc(OC)cc2)cc1` is 43.6% (inactive).
With `C[n+]1cc2cc(C(N)=O)[nH]c3c(=N)c(Cl)c(N)c1c23`, the growth was 75.1% (inactive).
The figure for `O=c1c2c3c(sc2nc(N/N=C/c2ccc(Br)cc2)n1Cc1ccccc1)CCCC3` is 76.4% (inactive).
The figure for `O=C1/C(=C\c2c[nH]c3ccccc23)c2ccccc2N1c1c(Cl)cccc1Cl` is 37% (inactive).
The figure for `COc1ccc(Nc2nnc(SCc3ccccc3F)s2)cc1` is 103% (inactive); for `CC/C=C\C/C=C\C[C@H](O)C/C=C1/C(=O)C=C[C@@H]1C/C=C\CCCC(=O)O` it is 44.3% (inactive).
